# Compound activity from PubChem.
# Compounds with a hit are over-represented: about 3.2% of the library has one in this group of screens.
# SSB-PriA inh – K. pneumoniae PriA-SSBct interaction inhibition | AlphaScreen SSBct-PriA binding, biotinylated peptide | inhibition, % at 33 µM | 0.6% of 430,000 active | AID 1272365; in the data active means inhibition mostly above about 37%, no sharp cut-off; inactive means mostly below about 20%;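 further: plate controls were negative control peptide for no effect and reference peptide for full effect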
# Mtb FBA inh – inhibitors of M. tuberculosis fructose-bisphosphate aldolase; purified M. tuberculosis FBA, fluorescence read-out; 2.3% of 360,000 active; AID 588726; P9WQA3; inhibition, % at 1 µM; in the data active means inhibition above about 27%;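 further: 0% = vehicle and 100% = reference inhibitor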
# Target sequence (P9WQA3 whole entry, looked up): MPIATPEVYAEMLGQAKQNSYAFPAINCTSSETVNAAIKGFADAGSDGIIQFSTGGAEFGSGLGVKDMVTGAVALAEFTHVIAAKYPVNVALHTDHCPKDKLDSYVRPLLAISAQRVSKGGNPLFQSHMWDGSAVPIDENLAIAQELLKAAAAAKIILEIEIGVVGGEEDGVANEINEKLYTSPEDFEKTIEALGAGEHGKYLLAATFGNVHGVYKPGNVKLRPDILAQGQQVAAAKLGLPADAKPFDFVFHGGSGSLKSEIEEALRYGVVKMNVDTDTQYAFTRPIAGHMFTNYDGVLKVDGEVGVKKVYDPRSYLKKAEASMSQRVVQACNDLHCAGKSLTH
# Rv3671c protease – Rv3671c (M. tuberculosis) protease inhibition; 0.048% of 320,000 active; P9WHR9; AID 2606; inhibition, % at 5.96 µM; in the data active means inhibition above about 38%;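 further: extracellular domain of Rv3671c used as enzyme; 0% = enzyme with DMSO and 100% = no enzyme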
# Mtb bLac sens – beta-lactam sensitization of Mtb H37Rv; M. tuberculosis H37Rv growth with meropenem, percent inhibition; inhibition, % at 25 µM; 0.27% of 330,000 active; AID 434955; call rule not given here;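 further: growth measured after seven days incubation then overnight dye step; 0% = bacteria only wells and 100% = bacteria with antibiotic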
# GDH-TPI inh – GDH-TPI coupled enzyme inhibition counter-screen | 1.2% of 360,000 active | AID 588335 | inhibition, % at 4.8 µM | GDH-TPI coupled enzyme counterscreen, NADH absorbance; in the data active means inhibition above about 30%;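 further: 0% = DMSO wells and 100% = wells lacking the enzyme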
# UGM FP inh – Mtb UDP-galactopyranose mutase inhibition | P9WIQ1 | purified UGM, fluorescence polarization probe displacement | inhibition, % at 10 µM | 0.06% of 320,000 active; in the data active means inhibition above about 10%, passing the limit was not always enough
# Starred values were filed as active, the others as inactive; i = inactive; · = no result shown; + = active, no number.
SMILES,SSB-PriA inh,Mtb FBA inh,Rv3671c protease,Mtb bLac sens,GDH-TPI inh,UGM FP inh
Cc1ccc2nc(-c3ccc(N)cc3)[nH]c2c1,-6,·,·,·,·,·
Cc1cc(=O)n2c(nc3ccccc32)s1,·,-2,·,·,5,·
CCc1cccc2sc(NC(=O)/C=C\c3ccccc3)nc12,2,·,·,·,·,·
NS(=O)(=O)c1ccc(CCNC(=O)C2CN(C(=O)c3cnccn3)C2)cc1,-9,·,·,·,·,·
COc1ccc(-c2cc(-c3ccc(OC)cc3)nc(-c3ccc4c(c3)NC(=O)CO4)c2)cc1,-10,1,-2,97,32*,1
Nc1ccc(-c2nc3ccccc3s2)cn1,-16,+,0,8,23,-2
COc1ccc(-c2nc(-c3ccccc3)nc(N3CCN(C)CC3)c2C#N)cc1,-2,38*,3,95,9,-6
CC(=O)Nc1ccc(NC(=O)C(=O)NCCCc2ccccc2)cc1,-8,·,·,·,·,·
N=c1oc2ccccc2cc1C(=O)Nc1ccc(F)cc1,0,64*,·,3,4,-5
CC(=O)Nc1ccc(/C=N/NC(=O)c2cccc(S(=O)(=O)N3CCOCC3)c2)cc1,·,1,0,-4,36*,0
CN(C)S(=O)(=O)N1CCC(SC(C)(C)C)C1 (stereo not given),-6,·,·,·,·,·
O=C(Nc1nc(-c2ccccn2)cs1)c1ccc(Cl)c(S(=O)(=O)N2CCCC2)c1,61,·,·,·,·,·
O=[N+]([O-])c1ccccc1N=Nc1ccc(O)cc1,43*,-5,-3,56,7,2
O=C(CSc1ccc(-c2ccncc2)nn1)NCc1ccccc1Cl,-9,·,·,·,·,·
Nc1nc2ccc(-c3nc4ccccc4o3)cc2s1,-29,+,-3,27,41*,0
COc1ccc2oc(C(=O)NC(C)(C)C)c(C)c2c1,7,13,-1,64,2,-1
Cc1cc(C)n(-c2cc(NC(=O)c3cc(C4CC4)on3)ncn2)n1,-6,·,·,·,·,·
Cc1ccc(N2CCN(S(=O)(=O)c3c(C)nc4scc(C)n4c3=O)CC2)c(C)c1,-4,-5,0,0,31*,2
C=CCn1c(=N)c(C(=O)NCCCOC)cc2c(=O)n3ccccc3nc21,-4,+,-3,-6,12,2
Cc1ncc(CO)c(C=NNc2ccc(C(F)(F)F)cn2)c1O,72*,·,·,·,·,·
CCOc1ccccc1C(=O)Nc1cc(-c2cn3nc(OC)ccc3n2)ccc1F,-20,·,·,·,·,·
Cc1cc(C)cc(C(=O)Nc2ccc(-c3ccc4nnc(-c5ccccn5)n4n3)cc2)c1,67*,·,·,·,·,·
O=c1[nH]cnc2nc(-c3ccc(N(CCCl)CCCl)cc3)[nH]c12,-9,·,·,·,47*,·
COc1ccc(S(=O)(=O)Nc2ccc3c(c2)N(C(=O)c2cccs2)CC3)cc1Cl,6,·,·,·,·,·
O=C(CSc1ccc(F)cc1)NCc1ccc(C(=O)c2ccco2)s1,-12,·,·,·,·,·
SMILES,SSB-PriA inh,Mtb FBA inh,Rv3671c protease,Mtb bLac sens,GDH-TPI inh,UGM FP inh
Cc1nc2ccccc2n1CCC(=O)O,-14,-2,1,-13,3,0
CCOCCCNC(=O)c1cccs1,-6,1,-1,0,-1,-2
COc1ccc(C(C)=O)cc1CSCc1cc(C(C)=O)ccc1OC,15,3,-6,-4,1,0
Cc1cc(=O)c2ccc(C(F)(F)F)cc2[nH]1,1,3,-6,-12,8,2
Cc1cccc(NC(=S)N/N=C/c2cccc([N+](=O)[O-])c2)c1,·,2,-12,-2,33*,0
COc1cc(OC)cc(-c2c(-c3cccs3)c3cc(-c4ccc(SC)cc4)ccc3n2C)c1,15,0,-7,3,9,-1
COc1cc(/C=N/NC(=O)c2ccc(-n3cccc3)cc2)ccc1O,·,-2,15,4,43*,1
C=CCN1CCN(C(CC(C)C)c2nnnn2CCOC)CC1 (stereo not given),5,2,4,9,-4,-1
O=C(NC(=S)NNC(=O)c1ccccc1O)c1cccs1,45*,5,19,43,17,-2
NS(=O)(=O)c1ccc(-c2ccc(/C=N/NC(=O)c3ccc([N+](=O)[O-])cc3)o2)cc1,i,5,-3,31,62*,1
CCOC(=O)c1nn(-c2ccc(C)cc2)c(=O)cc1NCc1ccncc1,-1,·,·,·,·,·
O=C(Nc1ccc(N2CCN(C(=O)c3ccc(Cl)cc3)CC2)cc1)c1cccnc1,6,2,2,64,1,0
CC(Oc1cc2oc(=O)c3c(c2cc1Cl)CCC3)C(=O)NCCCN1CCCC1=O (stereo not given),11,8,-16,-2,17,-2
COc1ccc(C=NNC(=O)CC(=O)NCc2cccnc2)cc1[N+](=O)[O-],0,·,·,·,·,·
O=C(Cn1ccc2ccccc21)N1CC(n2cc(-c3ccccc3)nn2)C1,-10,·,·,·,·,·
O=c1oc2c(CN3CCOCC3)c(O)ccc2c2c1CCC2,5,+,1,-5,0,0
Cc1ccc(C=c2sc3nc(-c4cccs4)nn3c2=O)o1,13,·,·,·,·,·
C=CCOCC(O)Cn1c(NCc2ccco2)nc2c1c(=O)[nH]c(=O)n2C (stereo not given),67*,·,·,·,·,·
CCc1ccc(S(=O)(=O)NCc2nn(CCN3CCCC3)c(=O)c3ccccc23)s1,44*,·,·,·,·,·
Cn1nc(CN(Cc2ccco2)C(=O)N2CCN(S(C)(=O)=O)C2=O)c2c1CCC2,84*,·,·,·,·,·
CCOc1ccccc1N(C(=O)c1snc(C(N)=O)c1N)C(C(=O)NCc1ccccc1)c1ccc(O)cc1 (stereo not given),-9,7,·,·,10,·
Cc1noc(/C=C/N(C)C)c1S(=O)(=O)N(C)CC(=O)NC1CCCCC1,0,5,-4,-1,51*,3
COc1ccc(/C=N/NC(=O)c2ccc3nc[nH]c3c2)c(OC)c1,·,0,0,1,35*,0
C=CCOc1ccc(/C=C2\SC(N3CCCCC3)=NC2=O)cc1,-6,1,1,4,38*,-1
Cc1no[n+]([O-])c1COc1ccc(/C=C2\NC(=S)NC2=O)cc1,-6,3,-15,3,39*,2
SMILES,SSB-PriA inh,Mtb FBA inh,Rv3671c protease,Mtb bLac sens,GDH-TPI inh,UGM FP inh
Cc1ccc(C2=N/C(=C\N(C)C)C(=O)O2)cc1,-7,0,3,·,45*,2
COc1ccc(C(C#N)N2CCN(C(C#N)c3ccc(OC)cc3)CC2)cc1 (stereo not given),28,·,·,·,·,·
CCOC(=O)c1sc2ncnc(N3CCN(C)CC3)c2c1C,0,8,8,6,33*,-1
O=[N+]([O-])c1cc(Cl)ccc1Nc1ccccc1,89*,-6,5,-5,11,1
Cc1cc(=O)[nH]c(N/N=C/c2cc(C)n(CC(F)(F)F)c2C)n1,·,3,8,-5,40*,-1
Cc1nc(Nc2ccc(C(=O)O)cc2)sc1-c1ccccc1,2,-2,-11,14,37*,1
O=C(Nc1nc2ccc(S(=O)(=O)N3CCOCC3)cc2s1)c1ccc(Br)o1,2,·,·,·,·,·
CCc1cc(=O)oc2c(CNC(Cc3ccccc3)C(=O)O)c(O)ccc12 (stereo not given),2,·,2,-4,·,-2
